Bioassay records: PubChem BioAssay, National Center for Advancing Translational Sciences (NCATS)
ALOX12 inhib: qHTS Assay for Inhibitors of 12-hLO (12-human lipoxygenase); Polyunsaturated fatty acid lipoxygenase ALOX12 (Homo sapiens), P18054; 150,000 tested, 0.12% active; Potency, µM (doses to about 57.1 µM), without a hit: top-dose activity change, negative = inhibition, usual class: inhibitors; purified 12-hLO, xylenol orange hydroperoxide absorbance; active = well fitted inhibition curve with a large enough effect; inconclusive = small, poorly fitted or top-dose-only effect; note: potency is the fitted concentration of half-maximal effect; nearly all actives have a fitted effect of over 55% in size
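Hydroperoxide formation by human 12-lipoxygenase from 40 uM arachidonic acid was followed colorimetrically via ferric-xylenol orange complex, using the 573/405 nm absorbance ratio. Enzyme concentration was 150 nM, with 30 min reaction at room temperature.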
PNC inhibitor: High Content Assay for Compounds that inhibit the Assembly of the Perinucleolar Compartment. PC3M PTB-GFP, PNC prevalence imaging, 16 h; stronger effect = lower value. activity change (PNC), negative = inhibition, % at 10 µM. 140,000 tested, 3.1% active;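 active = readout at or below -70, meaning at least 70% loss of cells showing the perinucleolar compartment, a nuclear body marking cancer cells; inconclusive = readout between -30 and a set limit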;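 note: plate controls were DMSO wells for no effect and camptothecin positive control wells for full effect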
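Read-out is percentage of cells bearing a perinucleolar compartment, from automated 20x imaging of fixed, Hoechst-stained PC3M PTB-GFP cells. Cells were seeded 4 h, then exposed 16 h to compound (23 nl of library stock) in duplicate plates.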
ALDH1A1 inh: qHTS Assay for Inhibitors of Aldehyde Dehydrogenase 1 (ALDH1A1); Potency, µM (series often up to 75.3 µM), without a hit: at the highest dose activity, negative = inhibition, hits mostly inhibitors; 220,000 tested, 7.3% active; Purified ALDH1A1, NADH fluorescence, propionaldehyde substrate; AID 1030, 2008;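 note: potency is the fitted concentration of half-maximal effect; plate controls were no enzyme wells and a reference inhibitor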
Target sequence (P00352 whole entry, looked up): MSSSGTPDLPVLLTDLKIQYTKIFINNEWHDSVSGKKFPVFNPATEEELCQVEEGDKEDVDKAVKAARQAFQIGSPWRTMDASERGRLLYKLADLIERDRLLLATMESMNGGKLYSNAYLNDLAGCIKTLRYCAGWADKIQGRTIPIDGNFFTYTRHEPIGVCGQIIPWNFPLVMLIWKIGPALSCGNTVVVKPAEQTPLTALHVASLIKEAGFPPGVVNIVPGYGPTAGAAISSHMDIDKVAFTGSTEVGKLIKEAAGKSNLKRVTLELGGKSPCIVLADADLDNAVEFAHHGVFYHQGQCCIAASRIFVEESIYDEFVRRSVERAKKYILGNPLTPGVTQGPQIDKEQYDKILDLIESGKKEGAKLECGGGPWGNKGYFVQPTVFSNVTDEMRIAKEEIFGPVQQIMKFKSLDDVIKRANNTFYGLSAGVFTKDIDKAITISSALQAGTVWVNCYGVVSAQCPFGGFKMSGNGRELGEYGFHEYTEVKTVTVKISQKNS
HPGD block: qHTS Assay for Inhibitors of HPGD (15-Hydroxyprostaglandin Dehydrogenase); 15-hydroxyprostaglandin dehydrogenase [NAD(+)] (Homo sapiens), P15428; purified HPGD, NADH fluorescence kinetic, PGE2 substrate; Potency, µM, for inactives: at the highest dose activity change, negative = inhibition, usual class: inhibitors; 150,000 tested, 4.3% active; AID 894, 2007; note: potency is the fitted concentration of half-maximal effect
Target sequence (P15428 whole entry, looked up): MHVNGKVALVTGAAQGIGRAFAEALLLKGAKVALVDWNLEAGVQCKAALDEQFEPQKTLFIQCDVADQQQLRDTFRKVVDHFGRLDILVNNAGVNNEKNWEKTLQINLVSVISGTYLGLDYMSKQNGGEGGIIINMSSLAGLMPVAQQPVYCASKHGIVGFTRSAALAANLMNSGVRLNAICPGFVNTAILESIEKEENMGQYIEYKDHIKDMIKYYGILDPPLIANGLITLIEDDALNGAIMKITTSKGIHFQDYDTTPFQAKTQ
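NADH formation kinetics: reaction with 30 uM PGE2 and 1 mM NAD+ (final), 20 nM enzyme, Tris-HCl pH 8 with Tween 20, after 15 min compound preincubation at room temperature. Fluorescence change, last versus first of five reads.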
LMNA splice mod: qHTS Assay for Modulators of Lamin A Splicing; HeLa LMNA splicing GFP/RFP minigene ratio, 48 h; Potency, µM (titrated, usually from 46.1 µM), inactives show at the top dose ratio change, negative = inhibition, actives largely listed as inhibitors; 200,000 tested, 0.01% active; AID 1487, 2009; active = well fitted inhibition curve with a large enough effect in the signal ratio, with a control signal flat, not every such curve was filed as active; inconclusive = small, poorly fitted or top-dose-only effect, or effect the other way, or a change in a side signal; the % refers to the signal ratio; note: potency is the fitted concentration of half-maximal effect
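Read-out is the ratio of GFP to DsRed2 object intensity, acquired by 488 nm laser-scanning cytometry on HeLa lamin A-EGFP minigene reporter cells. Compound incubation 48 hrs at 37 °C in Opti-MEM with 2% FBS; DMSO 0.5% final.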
* marks the source's active call; other numbers are inactive results; [ ] = dose if it differs, or a comment. An excerpt weighted towards active compounds, which were near 10% of everything screened. Unless noted, calls come from the whole dose curve; as a rule, active = well fitted inhibition curve with a large enough effect (not every such curve was filed as active); inconclusive = small, poorly fitted or top-dose-only effect, or another doubt; inactive = no such curve, though single readings can be large or run the other way. Unless noted, % is set by controls: 0 for no effect and ±100 for the full control effect.

How did COc1ccc(COC2OC[C@]3(C)[C@H]4C5=C(CN3C(=O)OC(C)(C)C)[C@H](C)C(CO)C(CO)C5CC[C@@H]24)cc1 (some centres not stated) do in these assays?
ALOX12 inhib: 0.0%; ALDH1A1 inh: -7.4%; HPGD block: -6.6%

How did CCOc1ccc(/C=C2/SC(=O)NC2=S)cc1 do in these assays?
ALOX12 inhib: -29.5%; PNC inhibitor: -20.6; ALDH1A1 inh: inconclusive; HPGD block: 12.6µM*; LMNA splice mod: inconclusive

Results for CC1NC(=O)NC1CCCCCC(=O)NCCc1ccccc1 (configuration not stated) ?
ALOX12 inhib: 7.3%; PNC inhibitor: inconclusive; ALDH1A1 inh: inconclusive; HPGD block: 25.1µM*; LMNA splice mod: -7.1%

How did O=C(COC(=O)c1ccc2c(c1Cl)C(=O)c1ccccc1C2=O)NC1CC1 do in these assays?
ALOX12 inhib: -0.3%; PNC inhibitor: -26.2; ALDH1A1 inh: inconclusive; HPGD block: 7.94µM*; LMNA splice mod: -3.4%

Results for CCC1CN(C(=O)N2CCC(C(=O)NCc3cccc(F)c3)CC2)c2cc(C)ccc2O1 (configuration not stated) ?
LMNA splice mod: -5.9%[46 µM]

How did O=C1CN(C(=O)CSc2nnc(Nc3ccccc3)s2)c2ccccc2N1 do in these assays?
ALOX12 inhib: 0.7%; PNC inhibitor: inconclusive; ALDH1A1 inh: 28.2µM*; HPGD block: 2.24µM*; LMNA splice mod: -16.9%

What do the screens show for `COc1ccc(C(C#N)C2(C)OCCO2)cc1OC` (configuration not stated)?
ALOX12 inhib: 0.3%; PNC inhibitor: 17.9; ALDH1A1 inh: 11.2µM*; HPGD block: -8.6%; LMNA splice mod: 11.2%

How did CCOC(=O)c1c(C)[nH]c(C)c1S(=O)(=O)N1CCCC(C(=O)N2CCN(c3ccc(Cl)cc3)CC2)C1 (configuration not stated) do in these assays?
LMNA splice mod: -1.8%[46 µM]

How did Cc1ccc(N(CC(N)=O)C2SC(=O)N(Cc3cccc(C(=O)O)c3)C2=O)cc1 (configuration not stated) do in these assays?
ALOX12 inhib: -13.2%; PNC inhibitor: 28.8; ALDH1A1 inh: 20µM*; HPGD block: -9.4%; LMNA splice mod: 3.4%

Results for Cc1ccc(S(=O)(=O)CCC(=O)OCC(=O)c2ccc(C)c(C)c2)cc1 ?
ALOX12 inhib: -5.8%; PNC inhibitor: -2.6; ALDH1A1 inh: inconclusive; HPGD block: -1.6%; LMNA splice mod: 1.7%

How did CCN(CC)CCCNC(=O)c1c(C)oc2ncn(CC(C)C)c(=O)c12 do in these assays?
LMNA splice mod: -4.2%[46 µM]

What do the screens show for `COc1cccc(Cn2c(CNC(=O)CCc3ccccc3)nc3cccnc32)c1`?
LMNA splice mod: 3.8%[46 µM]

Results for O=C(O)CCn1cc(/C=C\C(=O)c2ccc(Cl)cc2)c(-c2cccc(Br)c2)n1 ?
ALOX12 inhib: -2.6%; PNC inhibitor: 44.1; ALDH1A1 inh: inconclusive; HPGD block: 25.1µM*; LMNA splice mod: inconclusive

How did CC(C)C(C(=O)O)N1C(=O)/C(=C/C=C/c2ccco2)SC1=S (configuration not stated) do in these assays?
ALOX12 inhib: inconclusive; PNC inhibitor: -13.7; ALDH1A1 inh: inconclusive; HPGD block: 3.55µM*; LMNA splice mod: inconclusive

Results for Cc1oc(-c2ccc(Cl)cc2)nc1CS(=O)CC(=O)NCCc1ccccc1 (configuration not stated) ?
LMNA splice mod: -5.0%[46 µM]

How did CN(C)/C=N/c1sc2c(c1C#N)CCCC2 do in these assays?
ALDH1A1 inh: 2µM*; LMNA splice mod: -2.0%[46 µM]

What do the screens show for `CCc1[nH]nc2c1C1(C(=O)N(Cc3ccccc3)c3ccccc31)C(C#N)=C(N)O2` (configuration not stated)?
ALOX12 inhib: 0.9%; PNC inhibitor: 47.9; ALDH1A1 inh: 7.94µM*; HPGD block: -15.4%; LMNA splice mod: -8.1%

How did CCc1nc2c(sc3nc4c(cc32)COC(C)(C)C4)c(=O)n1Cc1ccco1 do in these assays?
ALOX12 inhib: -9.7%; PNC inhibitor: inconclusive; ALDH1A1 inh: 2.51µM*; HPGD block: -27.5%; LMNA splice mod: inconclusive

How did Cc1cc(O)cc(O)c1C(=O)OC1(C)C(=O)C=C2C=C(/C=C/C(=O)O)OC=C2C1=O (configuration not stated) do in these assays?
ALDH1A1 inh: inconclusive; HPGD block: -16.9%

How did COC(=O)CN1C(=O)C(O)(CC(=O)c2ccc(C)cc2)c2ccccc21 (configuration not stated) do in these assays?
ALOX12 inhib: 2.4%; PNC inhibitor: 31.1; ALDH1A1 inh: 8.91µM*; HPGD block: 4.7%; LMNA splice mod: 0.1%

What do the screens show for `O=C(Nc1ccccc1)N1CCC2(CC1)CCN(C(=O)c1cccc(F)c1)CC2`?
ALOX12 inhib: 0.0%; ALDH1A1 inh: 1.7%; HPGD block: -5.4%

Results for CC(C)C(c1nnnn1Cc1ccc(F)cc1)N1CCN(c2ccc(O)cc2)CC1 (configuration not stated) ?
ALDH1A1 inh: 3.98µM*; LMNA splice mod: inconclusive

Results for O=C(CN(Cc1ccc(Cl)c(Cl)c1)S(=O)(=O)c1ccccc1)N/N=C\c1ccc2c(c1)OCO2 ?
ALOX12 inhib: -21.0%; PNC inhibitor: 17.4; ALDH1A1 inh: -8.9%; HPGD block: inconclusive; LMNA splice mod: inconclusive

How did COc1ccc(CNC(=O)CN2CCN(S(=O)(=O)c3cccs3)CC2)cc1OC do in these assays?
ALDH1A1 inh: 11.2µM*

How did COc1ccc(NC(=O)Nc2sc(NS(=O)(=O)c3ccccc3)nc2C)cc1 do in these assays?
ALDH1A1 inh: 8.91µM*; LMNA splice mod: inconclusive

How did COc1ccc(N2CCN(Cc3nc4c(c(=O)[nH]c(=O)n4C)n3CC(C)=O)CC2)cc1 do in these assays?
ALOX12 inhib: 6.9%; PNC inhibitor: -90.2*; ALDH1A1 inh: -1.9%; HPGD block: -16.2%; LMNA splice mod: -8.4%

How did CS(=O)(=O)Nc1ccccc1C(=O)O do in these assays?
ALOX12 inhib: -4.4%; PNC inhibitor: -23.2; ALDH1A1 inh: inconclusive; HPGD block: inconclusive; LMNA splice mod: 12.5%

What do the screens show for `COc1ccc2nc3oc(C(=O)N4CCCCC4)cc3cc2c1`?
ALOX12 inhib: 4.1%; PNC inhibitor: -100.0*; ALDH1A1 inh: inconclusive; HPGD block: inconclusive; LMNA splice mod: -6.5%

Results for Cn1c(=O)c2c(nc(CN3CCN(Cc4ccccc4)CC3)n2Cc2cccc(Cl)c2)n(C)c1=O ?
ALOX12 inhib: -8.5%; PNC inhibitor: -16.2; ALDH1A1 inh: inconclusive; HPGD block: 5.5%; LMNA splice mod: -3.4%

What do the screens show for `CCOc1ccccc1-n1nnnc1SCC(=O)NC(=O)Nc1ccc2c(c1)OCCO2`?
ALOX12 inhib: -2.6%; PNC inhibitor: 5.4; ALDH1A1 inh: 12.6µM*; HPGD block: -14.5%; LMNA splice mod: -18.6%

What do the screens show for `COc1ccc(CNc2ccnc(-c3ccccc3C(F)(F)F)n2)c(OC)c1`?
ALOX12 inhib: 0.4%; ALDH1A1 inh: -1.4%; HPGD block: -12.2%; LMNA splice mod: 1.4%
